Screening data: PubChem, National Center for Advancing Translational Sciences (NCATS)
An excerpt weighted towards active compounds, which were near 8% of everything screened.
KB-V1 cytotox: kills drug-selected multidrug resistant KB-V1 cells; KB-V1 MDR cells viability, CellTiter-Glo, 72 h; Potency, µM (titrated, usually from 46.1 µM), most hits filed as cytotoxic; actives 3.4% (n = 400,000); note: nearly all actives have a fitted effect of over 60% in size
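In this primary screen, KB-V1 cells overexpressing P-gp are incubated with library compounds (lowest to highest concentration) for 72 h at 37 degrees C before a luminescent ATP viability read.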
KB-3-1 tox: KB-3-1 parental cell cytotoxicity; actives 1.4% (n = 400,000); KB-3-1 viability, CellTiter-Glo ATP luminescence, 72 h; Potency, µM (series often up to 46.1 µM), most hits filed as cytotoxic; note: nearly all actives have a fitted effect of over 60% in size
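KB-3-1 cells, DMEM (no phenol red) + 10% FBS; compound by pin transfer, 72 h, 37 °C. Readout: CellTiter-Glo luminescence after 10 min. Data normalized, curve-fitted.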
HT1080-NT tox: kills 2HG-producing HT-1080-NT fibrosarcoma cells; AID 686970; Potency, µM (highest dose often 46.1 µM), hits mostly cytotoxic; HT-1080-NT fibrosarcoma viability, CellTiter-Glo ATP luminescence, 48 h; actives 1.6% (n = 360,000);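 note: NT is the 2HG producing partner of a matched IDH1 knockdown line; nearly all actives have a fitted effect of over 55% in size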
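HT-1080-NT; 750 cells/well; 5% FBS RPMI; 48 h compound, 37 degrees C; CellTiter-Glo luminescence; curve fitting and curve-class assignment.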
HT1080 IDH1KD tx: toxicity to HT-1080 IDH1 knockdown cells (counter line); actives 2% (n = 360,000); AID 686971; HT-1080 IDH1 knockdown viability, ATP luminescence, 48 h; Potency, µM (highest dose often 46.1 µM), actives largely listed as cytotoxic
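Cytotoxicity counter-line: IDH1KD HT-1080, 48 h, CellTiter-Glo. Curves classed by r2, magnitude and activity.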
MCF10A rereplic: induces DNA re-replication in MCF 10a normal breast cells. MCF 10A DNA re-replication, Hoechst nuclear intensity, 48 h. Potency, µM (highest dose often 46.1 µM), usual class: activators. actives 2.9% (n = 350,000). AID 624296; note: nearly all actives have a fitted effect of over 50% in size
SW480 rerep: DNA re-replication induction in SW480 cells. AID 624297. Potency, µM (doses to about 46.1 µM), usual class: activators. SW480 DNA re-replication, Hoechst DNA content imaging, 48 h. actives 1.8% (n = 340,000); note: nearly all actives have a fitted effect of over 55% in size
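Image-based DNA-content assay: after two days of treatment, nuclei were labelled with the DNA dye Hoechst and imaged, and hits were compounds raising the count of nuclei showing high fluorescence intensity.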
A number is an active result; n = inactive; u = inconclusive; x = no result given; [ ] = remark or other dose. Calls come from the whole dose curve; as a rule, active = well fitted curve in the direction sought with a large enough effect; inconclusive = small, poorly fitted or top-dose-only effect, or another doubt; inactive = no such curve, though single readings can be large; an effect the other way counts as inactive or inconclusive.

SMILES	KB-V1 cytotox	KB-3-1 tox	HT1080-NT tox	HT1080 IDH1KD tx	MCF10A rereplic	SW480 rerep
O=C1NC[C@@H](c2ccccc2)OC(=O)[C@@H](Cc2ccc(F)cc2)CC/C=C/C[C@H]1CC(=O)N(CCO)Cc1ccccc1	u	u	u	x	u	4.6µM
COC(=O)c1scc(S(=O)(=O)C(C)C)c1N/N=C(\C#N)C(=O)c1ccc(Cl)cc1	u	u	u	u	n	n
c1cc2c(cc1NC1CCCCCC1)OCO2	n	n	n	n	n	n
O=C1CSC2(C(=O)N(Cc3ccccc3F)c3ccccc32)N1c1cccc(C(F)(F)F)c1 (stereo not drawn)	8.2µM	18.4µM	x	x	x	x
CCO[C@@H]1OC(C(=O)N2CCN(C)CC2)=C[C@H](c2coc3ccccc3c2=O)[C@H]1CCCO	n	n	n	n	n	n
CCOC(=O)c1sc(Nc2nc(C)cc(OC)n2)nc1C	n	n	n	n	n	n
CCCCOc1ccc(N(CC(=O)NCCOC)C(=O)CCC(=O)Nc2ccccn2)cc1	n	n	n	n	n	n
COc1ccccc1-c1ccc2c(c1)C(C)(Cc1cccc(F)c1)C(=O)N2 (stereo not drawn)	21µM	u	u	u	x	x
CCc1ccc2nc(N(CCN(C)C)C(=O)/C=C/c3cccs3)sc2c1	u	u	n	u	u	u
CCOC(=O)c1cnc2ccc(Cl)cc2c1Nc1ccc(S(=O)(=O)Nc2ncccn2)cc1	n	n	n	n	u	n
Clc1cccc(-c2ccc(/C=N/n3cnnc3)o2)c1Cl	1.6µM	6.5µM	n	n	n	n
CC(=O)c1c(C)[nH]c(C(=O)N2CCN(c3ccc(F)cc3)CC2)c1C	u	n	u	10µM	n	n
O=C(OCC(=O)N1CCCC1)c1cc(Br)ccc1Cl	n	n	n	u	n	n
CCOC(=O)Cn1c(=O)n(C2CCCCC2)c2nc(-c3ccc(OCC)cc3)nc(C(N)=O)c21	u	18µM	x	x	x	x
CC(=O)Nc1ccc(NC(=O)C2Cc3c(-c4cccc(C(C)=O)c4)ccnc3O2)cc1 (stereo not drawn)	n	n	n	n	x	x
O=C(COc1cccc(C(F)(F)F)c1)NCC(c1ccco1)N1CCCC1 (stereo not drawn)	n	n	n	n	n	n
CC(C)C(=O)N1CCN(c2nc(-c3ccccc3)c3c(c2C#N)CCCC3)CC1	u	n	u	u	18.4µM	u
CCc1nc2ccc(C(=O)NCc3ccccc3OC)cn2c1N(CC)Cc1cccc(Br)c1	16.4µM	u	u	u	x	x
CCNC(=O)c1c(O)c2ccccc2[nH]c1=O	n	n	u	n[9.24 µM]	6.5µM	n
CC(C)CN1C(=O)c2ccc(C(=O)Nc3ccncc3)cc2C1=O	n	n	n	n	n	n
CCNC(=S)N=Nc1c(O)[nH]c2ccc([N+](=O)[O-])cc12	u	n	n	5.8µM	n	n
CC1(C)Cc2c(C#N)c(SCC(=O)O)nc(N3CCOCC3)c2CO1	n	n	n	n	n	u
Cc1cccc(C(=O)NCCC(=O)NCc2ccccc2Cl)c1	n	n	n	n	n	n
Cc1ccc(/C=C/C(=O)O)cc1S(=O)(=O)NCc1ccco1	u	n	n	n	n	n
CCOC(=O)C1CCN(C(=O)c2cc3cc(F)ccc3[nH]2)CC1	n	n	n	n	n	n
SMILES	KB-V1 cytotox	KB-3-1 tox	HT1080-NT tox	HT1080 IDH1KD tx	MCF10A rereplic	SW480 rerep
COc1ccc2[nH]c(C(=O)NCCc3ccccc3)cc2c1	n	n	n	n	n	n
Nc1nc2ccccc2n1/N=C/c1ccc2c(c1)OCO2	u	n	n	n	n	20.6µM
Cc1cccc(OCCNC(=O)c2cccc(Oc3ccc(C(F)(F)F)cc3[N+](=O)[O-])c2)c1	9.2µM	18.4µM	n	n	n	n
O=C(Oc1cccc2ccccc12)c1ccccc1	n	n	n	n	n	n
O=C(OCC(=O)N1CCCC1)c1ccc(S(=O)(=O)N2CCOCC2)cc1	n	n	n	n	n	n
O=C(Nc1cc2c(cc1Br)OCCO2)c1ccc(=O)[nH]c1	u	u	n	n	n	n
COc1ccc(C(C(=O)NC2CCCCC2)N(C(=O)CCl)c2ccc(Cl)cc2)cc1 (stereo not drawn)	u	5.8µM	2.3µM	1.5µM	u	u
O=C(Nc1cccc(-c2ccc3nncn3n2)c1)C(F)(F)F	n	n	n	n	n	n
C/C(=N\OC(=O)c1c(-c2c(F)cccc2Cl)noc1C)c1nccs1	n	n	n	n	n	n[1.84 µM]
Cc1ccc(NC(=O)Cc2ccc(-n3c(C)nc4cccnc43)cc2)c(Cl)c1	5.8µM	18µM	x	x	x	x
COc1ccc(N(CC(=O)NC(C)c2ccccc2)S(=O)(=O)c2c(C)noc2C)cc1 (stereo not drawn)	n	n	n	n	n	n
O=C(Nc1ccc2c(c1)CCC2)c1ccc(F)c(S(=O)(=O)N2CCOCC2)c1	3.26µM	u	n	n	n	u
COC(=O)c1cccc(N2C(=O)c3cccnc3C2=O)c1	u	n	n	n	n	n
O=C(CN(c1cccc(Br)c1)S(=O)(=O)c1ccccc1)N/N=C/c1cc([N+](=O)[O-])ccc1O	n	u	7.3µM	15µM	u	u
Nc1nc2ccccc2n1/N=C/c1ccc(Br)cc1	9.2µM	n	n	n	n	n
O=S(=O)(Nc1nc2ccccc2nc1NCc1ccco1)c1cccs1	n	n	n	n	n	n
COC(=O)c1[nH]c(C)c(/C(O)=C2\C(=O)C(=O)N(CCN3CCOCC3)C2c2cccs2)c1C (stereo not drawn)	n	n	n	n	n	n
O=[N+]([O-])c1ccc(N/N=C/c2ccc(O)c(O)c2O)c(S(=O)(=O)N2CCOCC2)c1	n	n	n	n	n	n
CCCCOC(=O)c1cc(-c2ccc(/C=N/n3cnnc3)o2)ccc1Cl	18µM	n	n	n	n	n
Cc1ccc2c(c1)Oc1ccc(NC(=O)CCl)cc1C(=O)N2	9.2µM	5.8µM	3.66µM	2.91µM	5.8µM	2.31µM
COc1ccc(NC(=O)[C@H](Cc2c[nH]c3ccccc23)NC(=O)[C@@H]2Cc3ccccc3CN2)cc1	n	n	u	u	15µM	u
O=C(NNC1=NCCCCC1)Nc1cccc(Cl)c1	n	n	n	n	n	n
Cc1cccc(Oc2nc(-c3ccccn3)nc3ccccc23)c1	u	n	u	16µM	n	n
CCn1nnc(NC(=O)c2ccc([N+](=O)[O-])o2)n1	n	u	u	u	14.6µM	u
CC(=O)Nc1ccc(N2CCCCC2)c(C(=O)Nc2cccc(C)c2)c1	7.3µM	n	n	u	u	n
